# Data from PMC12214610.
# Columns and labels:
# [1] = molecular target: 30S ribosome-binding factor (UniProt P0A7G2)
# [2] = molecular target: Large ribosomal subunit protein uL24 (UniProt P60624)
# [3] = molecular target: Small ribosomal subunit protein uS13 (UniProt P0A7S9)
# Actin, cytoplasmic 2 = Actin, cytoplasmic 2 (UniProt P63261)
# [4] = molecular target: Heat shock 70 kDa protein 1B (UniProt P0DMV9)
# [5] = molecular target: Heat shock cognate 71 kDa protein (UniProt P11142)
# [6] = molecular target: Peptidyl-prolyl cis-trans isomerase A (UniProt P62937)
# [7] = molecular target: Elongation factor 1-alpha 1 (UniProt P68104)
# [8] = molecular target: Adenylyl cyclase-associated protein 1 (UniProt Q01518)
# Cofilin-1 = Cofilin-1 (UniProt P23528)
# Chain of Cofilin-1 (P23528 whole entry): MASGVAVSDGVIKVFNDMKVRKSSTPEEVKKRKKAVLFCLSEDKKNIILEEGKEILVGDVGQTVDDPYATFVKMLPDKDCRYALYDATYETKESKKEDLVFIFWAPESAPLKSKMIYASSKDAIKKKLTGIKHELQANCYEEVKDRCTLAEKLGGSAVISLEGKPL
# [9] = molecular target: DNA-binding protein HU-beta (UniProt P0ACF4)
# [10] = molecular target: Large ribosomal subunit protein bL9 (UniProt P0A7R1)
# [11] = molecular target: Large ribosomal subunit protein eL20 (UniProt Q02543)
# [12] = molecular target: Large ribosomal subunit protein eL24 (UniProt P83731)
# [13] = molecular target: Small ribosomal subunit protein uS11 (UniProt P62263)
# [14] = molecular target: Small ribosomal subunit protein uS4 (UniProt P46781)
# [15] = molecular target: Large ribosomal subunit protein eL6 (UniProt Q02878)
# [16] = molecular target: Large ribosomal subunit protein uL2 (UniProt P60422)
# [17] = molecular target: Large ribosomal subunit protein uL22 (UniProt P61175)
# [18] = molecular target: Large ribosomal subunit protein uL4 (UniProt P36578)
# [19] = molecular target: Small ribosomal subunit protein bS21 (UniProt P68679)
# [20] = molecular target: Small ribosomal subunit protein uS19 (UniProt P0A7U3)
# [21] = molecular target: Small ribosomal subunit protein uS3 (UniProt P0A7V3)
# [22] = molecular target: Small ribosomal subunit protein uS8 (UniProt P0A7W7)
# [23] = molecular target: Small ribosomal subunit protein uS5 (UniProt P0A7W1)
# [24] = molecular target: Large ribosomal subunit protein eL36 (UniProt Q9Y3U8)
# Chain of Profilin-1, P07737 (P07737 whole entry): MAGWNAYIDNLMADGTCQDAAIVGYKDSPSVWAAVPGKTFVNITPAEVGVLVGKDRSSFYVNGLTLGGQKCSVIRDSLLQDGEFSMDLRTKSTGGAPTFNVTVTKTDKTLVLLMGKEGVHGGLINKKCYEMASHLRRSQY
# Chain of Heat shock 70 kDa protein 1B (P0DMV9 whole entry): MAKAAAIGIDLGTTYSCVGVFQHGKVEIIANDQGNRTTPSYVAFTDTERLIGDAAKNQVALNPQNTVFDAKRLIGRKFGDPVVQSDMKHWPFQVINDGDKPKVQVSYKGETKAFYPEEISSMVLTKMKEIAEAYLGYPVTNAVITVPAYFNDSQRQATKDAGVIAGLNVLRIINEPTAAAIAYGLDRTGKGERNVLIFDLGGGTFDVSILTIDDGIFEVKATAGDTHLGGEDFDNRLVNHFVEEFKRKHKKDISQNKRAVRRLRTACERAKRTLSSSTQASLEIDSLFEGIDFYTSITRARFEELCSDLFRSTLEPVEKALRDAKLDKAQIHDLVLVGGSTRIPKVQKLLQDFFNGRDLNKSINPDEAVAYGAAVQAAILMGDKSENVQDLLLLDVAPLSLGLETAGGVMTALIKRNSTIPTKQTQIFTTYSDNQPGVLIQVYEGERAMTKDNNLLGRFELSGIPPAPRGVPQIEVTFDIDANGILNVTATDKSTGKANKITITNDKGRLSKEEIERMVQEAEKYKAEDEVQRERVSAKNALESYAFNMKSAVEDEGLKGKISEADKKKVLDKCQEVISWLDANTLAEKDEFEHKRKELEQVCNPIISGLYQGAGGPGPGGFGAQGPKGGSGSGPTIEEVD
# Chain of Heat shock cognate 71 kDa protein (P11142 whole entry): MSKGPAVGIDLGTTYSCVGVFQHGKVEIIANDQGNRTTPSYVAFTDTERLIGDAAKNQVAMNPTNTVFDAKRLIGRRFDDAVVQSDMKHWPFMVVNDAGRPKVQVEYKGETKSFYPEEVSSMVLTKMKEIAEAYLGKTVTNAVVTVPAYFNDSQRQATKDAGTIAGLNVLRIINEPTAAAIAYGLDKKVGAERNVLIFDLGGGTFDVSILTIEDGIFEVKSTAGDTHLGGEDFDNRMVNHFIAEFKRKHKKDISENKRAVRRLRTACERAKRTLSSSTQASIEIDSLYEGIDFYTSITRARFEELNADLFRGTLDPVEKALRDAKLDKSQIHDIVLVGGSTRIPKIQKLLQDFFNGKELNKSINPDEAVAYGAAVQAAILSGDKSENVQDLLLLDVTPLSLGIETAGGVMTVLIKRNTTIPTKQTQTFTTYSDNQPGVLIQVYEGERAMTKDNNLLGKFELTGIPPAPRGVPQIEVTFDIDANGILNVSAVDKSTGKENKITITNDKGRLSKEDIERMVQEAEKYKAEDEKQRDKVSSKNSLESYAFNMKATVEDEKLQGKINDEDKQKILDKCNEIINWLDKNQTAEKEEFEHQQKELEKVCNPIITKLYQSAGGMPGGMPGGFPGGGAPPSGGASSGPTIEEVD
substance,measurement,setting,value
"Small ribosomal subunit protein uS7, P02359",listed as a hit,[1],yes
same,listed as a hit,[2],yes
same,listed as a hit,[3],yes
"Polyubiquitin-B, P0CG47",listed as a hit,"Actin, cytoplasmic 2",yes
same,listed as a hit,[4],yes
same,listed as a hit,[5],yes
same,listed as a hit,[6],yes
"Elongation factor 2, P13639",listed as a hit,"Actin, cytoplasmic 2",yes
same,listed as a hit,[7],yes
"Actin, alpha skeletal muscle, P68133",listed as a hit,[8],yes
"Profilin-1, P07737",listed as a hit,Cofilin-1,yes
"Large ribosomal subunit protein bL19, P0A7K6",listed as a hit,[9],yes
"Peptidyl-prolyl cis-trans isomerase A, P62937",listed as a hit,[7],yes
"Large ribosomal subunit protein bL28, P0A7M2",listed as a hit,[10],yes
"Small ribosomal subunit protein uS4, P46781",listed as a hit,[11],yes
"Large ribosomal subunit protein uL4, P36578",listed as a hit,[12],yes
same,listed as a hit,[13],yes
same,listed as a hit,[14],yes
"Large ribosomal subunit protein eL28, P46779",listed as a hit,[15],yes
"Large ribosomal subunit protein bL9, P0A7R1",listed as a hit,[16],yes
"Large ribosomal subunit protein bL32, P0A7N4",listed as a hit,[17],yes
"Large ribosomal subunit protein uL16, P27635",listed as a hit,[18],yes
same,listed as a hit,[14],yes
"Small ribosomal subunit protein bS18, P0A7T7",listed as a hit,[19],yes
"Large ribosomal subunit protein bL31, P0A7M9",listed as a hit,[20],yes
"Small ribosomal subunit protein uS2, P0A7V0",listed as a hit,[21],yes
same,listed as a hit,[22],yes
"Small ribosomal subunit protein uS10, P0A7R5",listed as a hit,[21],yes
"Small ribosomal subunit protein uS4, P0A7V8",listed as a hit,[23],yes
"Small ribosomal subunit protein uS5, P0A7W1",listed as a hit,[22],yes
"Large ribosomal subunit protein eL15, P61313",listed as a hit,[24],yes
